ChEMBL document CHEMBL3988442, “University of Dundee, Small-Polar-MMV Screening Library” (2021)
In all, about 48,000 compounds went through this assay and about 13,000 (27%) showed an effect of 50% or more. Some of the results follow.

tested on: Wolbachia pipientis; assay: Anti-Wolbachia Cell-Based Screen; format: functional; design: scale not given: in the data most compounds retested in dose-response had high values; conditions: 5 µM

| Structure (SMILES) | Percent Effect [%] |
| --- | --- |
| COc1cccc(NC(=O)N2CCC(O)(C(F)(F)F)C2)c1 (configuration not stated) | -18.52 |
| CN(C(=O)Nc1ccncc1)C1CCN(c2ccc(Cl)cc2)CC1 | 99.54 |
| O=C(C1CCC2(CCN(c3nncs3)CC2)CO1)N1CCCC1.O=C(O)C(F)(F)F (configuration not stated) | -6.023 |
| CC(c1ccccc1)N(C)C(=O)CN1CCCc2cc(F)cc(F)c21 (configuration not stated) | -34.4 |
| CN(C(=O)NC1CC1)C1CCN(c2ccc(Cl)cc2)CC1 | 95.01 |
| CCc1ccc(NC(=O)N2C[C@H]3C[C@H](C(=O)NC(C)C)[C@@H](C2)O3)cc1 | 101 |
| Cc1oc(C(C)C)cc1C(=O)N1C[C@H]2CC[C@@H]1CN(S(=O)(=O)N(C)C)C2 | 1.683 |
| O=C(NCC1CCS(=O)(=O)C1)c1ccco1 (configuration not stated) | 88.86 |
| COCCNC(=O)c1ccc2c(=O)n3c(nc2c1)CCN(C)CC3 | 94.74 |
| Cn1nc(CN2CCCC2)c2c1CN(C(=O)c1ccncc1F)CC2 | -1.138 |
| Cc1cccc2c1cnn2CCC(=O)NCC(=O)N(C)C | 14.92 |
| CC(C)NC(=O)NCCn1nc(C(F)(F)F)n(C)c1=O | -4.799 |
| CC(C)N1CCc2ncn(C(C)C)c2C1C(=O)NCCN1CCCC1 (configuration not stated) | -11.46 |
| COc1cccc(OC)c1C(C(=O)O)N(C)Cc1c(C)n[nH]c1C (configuration not stated) | -9.19 |
| Cc1ccccc1N1CCN(C(=O)c2ccc[nH]2)C(C)C1 (configuration not stated) | -11.11 |
| COc1ccc(C)cc1CCNS(C)(=O)=O | 4.512 |
| COc1ccc(-c2nnc([C@H]3CCN(CC4CC4)C3)o2)cc1 | 1.558 |
| O[C@H]1[C@H](n2cc(-c3ccccn3)nn2)c2ccccc2C12CCNCC2 | -37 |
| Cc1nc(CNc2nc(-c3ccco3)nc3c2CCNCC3)n[nH]1 | 7.543 |
| OCC1CCCN1c1cc(NCCc2c[nH]c3ccccc23)ncn1 (configuration not stated) | 7.134 |
| CC(C)c1nc(C2CCCN2Cc2ccon2)no1 (configuration not stated) | 78.63 |
| CC1CCCCN1C(=O)CN1CCN(c2ccc3nncn3n2)CC1 (configuration not stated) | -2.497 |
| COc1cc(F)ccc1-c1nc2c([nH]1)c(C1CC1)nn2C | 1.853 |
| Cc1cc(C)cc(OCCNC(=O)C(C)Sc2nncn2C)c1 (configuration not stated) | -3.054 |
| CN(C)S(=O)(=O)N1C[C@@H](Oc2ccccn2)[C@H]2OCCC[C@H]21.O=C(O)C(F)(F)F | -0.1257 |
| CC(=O)N[C@@H]1Cc2ccccc2[C@H]1Nc1cc(C2CC2)ncn1 | -3.919 |

| Structure (SMILES) | Percent Effect [%] |
| --- | --- |
| Cc1ccc(F)c(OC2(C(=O)O)CCN(C(=O)c3ccco3)CC2)c1 | -23.64 |
| CC(C)n1cc(CN2CCCN(C(=O)c3ccc[nH]3)CC2)cn1 | -9.453 |
| c1cnnc(N2CCCC(NCc3cccc4c3OCO4)C2)c1 (configuration not stated) | 3.932 |
| Cc1nn(C(C)C)c(C)c1NC(=O)c1ccncc1 | 7.79 |
| CC(C)CN1C(=O)COC[C@@H]1[C@H](O)c1ccc(NC(=O)C2CC2)cc1 | -2.654 |
| CSCC[C@@H](CO)NC(=O)c1ccc2nc(NS(C)(=O)=O)sc2c1 | 89.36 |
| O=c1[nH]nc2nc(N3CCSCC3)ccn12 | -3.985 |
| CC(C)c1cc(C(=O)N2C[C@H]3CC[C@@H]2CN(Cc2cccnc2)C3)no1 | 0.5633 |
| CN(C)CCNCC1(O)CCCN(Cc2cccc(F)c2F)C1=O (configuration not stated) | -8.676 |
| O=C(N[C@@H]1CN(Cc2cccs2)[C@@H]2COC[C@@H]21)C1CCC1.O=C(O)C(F)(F)F | -6.502 |
| CC(C)[C@@H]1CN(c2ccc(F)cn2)C[C@H]1NS(C)(=O)=O | -10.09 |
| Cc1cc(C)n(CC2CN(Cc3nc(C4CC4)no3)CCO2)n1 (configuration not stated) | 104.8 |
| Cc1cc(N2CCC3(CCCN(C4CCOCC4)C3=O)C2)ccn1 (configuration not stated) | 118.2 |
| CNC(=O)CN1CCOCC2(CCCN(Cc3ccsc3)C2)C1.O=C(O)C(F)(F)F.O=C(O)C(F)(F)F (configuration not stated) | 99.42 |
| Cc1nc2c(c(C)c1CC(=O)NCc1ccccc1F)c(=O)[nH]n2C | 107.2 |
| O=C(c1n[nH]c2c1CCC2)N1CCCC1c1nc(-c2ccccc2)no1 (configuration not stated) | 8.692 |
| CC(C)(CN)NS(=O)(=O)c1c(F)cccc1F.Cl | -5.219 |
| Nc1nnc(CCCNc2ncnc3c2CCN(C(=O)C2CC2)C3)s1 | 2.255 |
| Cc1nc(NC(=O)COCC(F)(F)F)ccc1Br | 2.547 |
| CNC(=O)C(C)(C)CNC(=O)Nc1cc(C)ccn1 | -2.642 |
| CC(C)C(=O)NS(=O)(=O)c1ccc2c(c1)N(C)CCC2 | -5.146 |
| c1coc(-c2[nH]c3ncccc3c2CN2CCCOCC2)c1 | 122.9 |
| O=C(CN1CCCC1c1nc(Cc2ccc(F)cc2)no1)NC1CC1 (configuration not stated) | 6.491 |
| O=C(c1cccnc1O)N1CCOC(c2ccc(Cl)cc2)C1 (configuration not stated) | -6.348 |
| Cc1cc(CN(C)Cc2cnc3c(c2)c(C)nn3C)no1 | -2.389 |
| O=C1CC(c2cccs2)Cc2[nH]c(=O)c(C(=O)NC3CCCC3)cc21 (configuration not stated) | 7.726 |

| Structure (SMILES) | Percent Effect [%] |
| --- | --- |
| CCC(C)Oc1ccc(CNCCNC(C)=O)cc1Cl (configuration not stated) | 110 |
| O=C(c1ccco1)N1CCc2ncnc(NCc3ccccn3)c2CC1 | -3.443 |
| NC(=O)N1CCc2cc(C(=O)O)c(-c3ccsc3)nc2CC1.O=C(O)C(F)(F)F | -21.16 |
| CSCCC(=O)N1CCN(CC(O)C(C)(C)C)CC1 (configuration not stated) | -10.5 |
| CCCS(=O)(=O)N1CCC2(CC1)CC(=O)N(Cc1cc(F)cc(F)c1)C2 | 128.2 |
| N#Cc1ccnc(N2CCN(CC(O)c3ccc(F)cc3)CC2)c1 (configuration not stated) | -11.77 |
| Cc1ccc(C(=O)NC2CCN(S(C)(=O)=O)CC2)c(=O)[nH]1 | 87.03 |
| COc1ccccc1-c1ncc(CN2C[C@H](O)[C@@H](N3CCCC3)C2)s1 | 6.619 |
| CCCN(C1CCc2ccccc2C1)S(C)(=O)=O (configuration not stated) | -12.4 |
| O=C(N[C@@H]1CN(c2ncccn2)[C@@H]2CCCO[C@@H]21)c1cnccn1 | -12.54 |
| CN(C)c1nccc(C2CCCCN2Cc2cnn3cccnc23)n1 (configuration not stated) | 74.52 |
| CN(Cc1ccccc1)C(=O)CCN1C[C@H](C2CC2)[C@@H](N(C)C)C1 | 117.2 |
| O=C(NCC1CCOC1)c1cc(-c2cccc(Cl)c2)on1 (configuration not stated) | 10.92 |
| COc1cccc(CN2CCC3(CCN(c4ncc(C)cn4)C3)C2=O)c1 (configuration not stated) | -10.16 |
| Cc1ccc(CN2CCC[C@]3(C(=O)O)CN(CC4CC4)C[C@@H]3C2)s1.O=C(O)C(F)(F)F.O=C(O)C(F)(F)F | 98.43 |
| COCCN(CC(F)F)c1cc(COC)nc2ncnn12 | 3.034 |
| Cc1cc(-n2nc(C)nc2-c2cn(CCN)nn2)ccn1 | -45.52 |
| CCS(=O)(=O)N(C)C1CCN(c2cccc(F)c2C(C)=O)CC1 | 1.671 |
| CCn1cnnc1CNC(=O)NC(c1ccc(OC)cc1)C1CC1 (configuration not stated) | -3.354 |
| Cn1ccnc1CN1CCC2(CC1)CN(c1ccccc1)C(=O)CO2.O=C(O)C(F)(F)F | -5.115 |
| Cc1cc(C)c2ncn(CC(C)(C)CO)c(=O)c2c1 | 2.019 |
| CN1CC(c2ccccc2)CC2(CCN(Cc3ncc[nH]3)CC2)C1 (configuration not stated) | -21.2 |
| N#Cc1cccc(NC2CC(=O)N(Cc3ccccc3Cl)C2)n1 (configuration not stated) | -1.238 |
| CCn1nccc1C(=O)N1CCCCC1CCc1ccc(O)cc1 (configuration not stated) | 1.71 |
| O=C(NCC1CC1)C1CSCN1S(=O)(=O)c1cccc(F)c1 (configuration not stated) | -6.551 |
| O=C(NCCn1cccc1)c1c(O)cc(F)cc1F | 114.7 |

| Structure (SMILES) | Percent Effect [%] |
| --- | --- |
| CN(Cc1cccc(F)c1)C(=O)CN1CCCCC1Cn1cncn1 (configuration not stated) | -4.656 |
| Cn1cc(CCC(=O)NS(=O)(=O)N2CCCc3ccccc32)cn1 | -16.6 |
| O=C(O)C(F)(F)F.O=C(c1cccs1)N1CCOCC2(C1)CN(c1cccnc1)C(=O)CO2 (configuration not stated) | 114.5 |
| CCc1cc(NCCC(F)(F)F)nc(N2CCOCC2)n1 | -15.1 |
| CCN(Cc1ccccc1)C1CCN(c2cc(C)nn2C)C1=O (configuration not stated) | 8.776 |
| CN(C)C(C(=O)NCC1(O)CCCCC1)c1c(F)cccc1F (configuration not stated) | -3.857 |
| CO[C@H]1CCN(C2CCOCC2)C[C@@H]1Cc1ccccc1.O=C(O)C(F)(F)F | -3.139 |
| COCCN1CCCC(Cc2cnc(-c3c(C)nn(C)c3C)cn2)C1 (configuration not stated) | 161.1 |
| COc1ccc(Cl)cc1CNCCCn1ccnc1 | 10.95 |
| COc1cccc(CN2CCC3(CCN(c4ncc(C)cn4)CC3)C2)c1.O=C(O)C(F)(F)F | 4.048 |
| Cc1ccc(CNCc2ccc(-n3nc(C)cc3C)nc2)cc1 | -14.48 |
| Cc1noc(NCc2cn(C)nc2-c2ccncc2)n1 | 86.63 |
| Cc1nnc([C@]23COC[C@H]2CN(Cc2cccs2)C3)o1.O=C(O)C(F)(F)F | 0.3646 |
| Cc1noc(C(C)C)c1C(=O)NCC(c1ccsc1)N(C)C (configuration not stated) | -2.505 |
| CN(C)CC1COCCN1C(=O)c1ccccc1C(=O)c1ccccc1.O=CO (configuration not stated) | -10.61 |
| COCCCC(=O)NS(=O)(=O)c1ccc2c(c1)OCCCO2 | -8.462 |
| CCc1cc(=O)[nH]c2nnc(SCC(=O)OC)n12 | -19.07 |
| COc1c(C2CCCN2Cc2cc(C)no2)c(C)nn1C (configuration not stated) | -10.58 |
| O=C(CSc1ccc2c(c1)OCCO2)NS(=O)(=O)c1ccccc1F | 11.66 |
| CCc1cc(N2CCN(C(C)=O)CC2)n2nc(C)c(C)c2n1 | -3.628 |
| CN1CCOC(C)(C(=O)Nc2nccs2)C1 (configuration not stated) | 89.7 |
| Clc1cc(N2CCC(N3CCCC3)CC2)nc2[nH]ccc12 | 113 |
| COCc1noc(CN2C(=O)OC[C@@H]2C(C)C)n1 | -2.73 |
| Cc1ccc(CC(=O)Nc2cc(C(C)C)n[nH]2)cn1 | 129.4 |
